# Measured values from PubChem BioAssay (NCI).
# Where “and” joins values, the source holds several entries; their conditions need not be identical. Equal values may be shown once. This is part of a sample that, as a whole, favours compounds with a hit. Of some 79,000 tested, about 15% had one in any assay. Where a structure was tested more than once in an assay, its records may differ in their call. Calls of active or inactive are those of the source. No stated cut-off is given here; in the data, active means growth inhibition above about 70%; inactive means the rest.
# How the values were obtained:
# [1] = NCI Yeast Anticancer Drug Screen. Data for the rad50 strain (AID 155);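 further: 0% = growth of vehicle-only cultures of the same strain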; settings: S. cerevisiae rad50 strain growth inhibition, stronger effect = higher value
# Summary of the method: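 Vehicle-treated cultures provide the reference for the growth inhibition reported for compound-exposed, repair-deficient yeast.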
# [2] = NCI Yeast Anticancer Drug Screen. Data for the mec2-1 strain (AID 157); settings: S. cerevisiae mec2-1 strain, stronger effect = higher value
# Summary of the method: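 Mutant yeast (mec2-1) grown with compound; growth inhibition relative to vehicle control reported.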
# [3] = NCI Yeast Anticancer Drug Screen. Data for the sgs1 mgt1 strain (AID 161);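 further: 0% = growth of cultures given vehicle only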; settings: S. cerevisiae sgs1 mgt1 strain, stronger effect = higher value
# Summary of the method: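 This yeast growth screen uses a strain with defined DNA-repair lesions; compound-treated growth is compared with vehicle-treated growth.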
# [4] = NCI Yeast Anticancer Drug Screen. Data for the cln2 rad14 strain (AID 165);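 further: 0% = growth equal to vehicle treated cultures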; settings: S. cerevisiae cln2 rad14 strain, stronger effect = higher value
# Summary of the method: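 Readout is yeast growth inhibition versus vehicle-treated controls, using a strain with cln2 and rad14 alterations exposed to compound.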
# [5] = NCI Yeast Anticancer Drug Screen. Data for the bub3 strain (AID 167); settings: S. cerevisiae bub3 mutant strain, stronger effect = higher value
# Summary of the method: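 Mutant yeast screening strain plus compound; vehicle-treated cultures serve as the 0% inhibition reference.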
# [6] = NCI Yeast Anticancer Drug Screen. Data for the mlh1 rad18 strain (AID 175); settings: S. cerevisiae mlh1 rad18 strain growth inhibition, stronger effect = higher value
# Summary of the method: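 Genetically defined yeast (DNA repair-deficient) exposed to compounds; growth inhibition determined relative to vehicle.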
# [7] = at 5.0 µM (retest, dose inferred, filed as 0.5)
# [8] = at 50.0 µM (retest, dose inferred, filed as 5.0)
SMILES,"growth inhibition [1, 7]","growth inhibition [1, 8]",growth inhibition ([1]; at 50.0 µM),"growth inhibition [2, 7]","growth inhibition [2, 8]",growth inhibition ([2]; at 50.0 µM),"growth inhibition [3, 7]","growth inhibition [3, 8]",growth inhibition ([3]; at 50.0 µM),"growth inhibition [4, 7]","growth inhibition [4, 8]",growth inhibition ([4]; at 50.0 µM),"growth inhibition [5, 7]","growth inhibition [5, 8]",growth inhibition ([5]; at 50.0 µM),"growth inhibition [6, 7]","growth inhibition [6, 8]",growth inhibition ([6]; at 50.0 µM)
CCOC(=O)C1C2OC(=O)C(C(=O)C2CN(CCCl)CCCl)C1C1CC=C(CC2=CCC(C3C4C(=O)OC(C(CN(CCCl)CCCl)C4=O)C3C(=O)OCC)CC2)CC1 (configuration not stated),96% (active),97% (active),53.5% (inactive),84% (active),99% (active),57.2% (inactive),68% (inactive),96% (active),57.1% (inactive),93% (active),96% (active),54.1% (inactive),49% (inactive),97% (active),49.5% (inactive),95% (active),98% (active),65.3% (inactive)
CC(Cl)CN(C)C (configuration not stated),24% (inactive),74% (active),75.3% (active) and 30.4% (inactive),-5% (inactive),13% (inactive),1.1% (inactive) and -17.4% (inactive),25% (inactive),57% (inactive),54.5% (inactive) and 33.9% (inactive),-1% (inactive),3% (inactive),-55.5% (inactive) and 7.95% (inactive),-8% (inactive),-10% (inactive),-20.4% (inactive) and -16.6% (inactive),11% (inactive),37% (inactive),57% (inactive) and 18.3% (inactive)
COc1ccc2c(c1O)C13CCN(C)C(C2)C12C=CC(=O)C3c1c(O)ccc(O)c12 (configuration not stated),-2% (inactive),59% (inactive),76.7% (active),13% (inactive),66% (inactive),66.5% (inactive),17% (inactive),77% (active),89.3% (active),-2% (inactive),41% (inactive),72.5% (active),-8% (inactive),55% (inactive),48.7% (inactive),17% (inactive),88% (active),84.5% (active)
c1ccc2c(c1)[nH]c1c2cc[n+]2cc3c(cc12)CCCC3,30% (inactive) and 19% (inactive),79% (active) and 97% (active),89.2% (active) and 91.5% (active),51% (inactive) and 19% (inactive),85% (active) and 97% (active),89.6% (active) and 91.6% (active),45% (inactive) and 26% (inactive),97% (active) and 98% (active),91.9% (active),55% (inactive) and 26% (inactive),97% (active) and 89% (active),83.2% (active),68% (inactive) and 33% (inactive),96% (active) and 98% (active),91.3% (active),29% (inactive) and 27% (inactive),89% (active) and 98% (active),88.7% (active) and 86.2% (active)
COc1cc2c(c(OC)c1OC)-c1ccc(O)c(=O)cc1C(NC(C)=O)CC2 (configuration not stated),1% (inactive),3% (inactive),-26.1% (inactive),-1% (inactive),-8% (inactive),17.3% (inactive),-15% (inactive),16% (inactive),-1.4% (inactive),-21% (inactive),8% (inactive),45.5% (inactive),-7% (inactive),6% (inactive),1.05% (inactive),-9% (inactive),-2% (inactive),59.6% (inactive)
C[C@H](N)C(=O)N[C@@H]1[C@H]2C(=C(O)C[C@@H](O)[C@@H]2O)C(=O)O[C@]1(C)C(Cl)Cl,18% (inactive),22% (inactive),17.1% (inactive),7% (inactive),26% (inactive),13.1% (inactive),12% (inactive),25% (inactive),6.6% (inactive),18% (inactive),53% (inactive),44.9% (inactive),7% (inactive),26% (inactive),30.9% (inactive),6% (inactive),25% (inactive),27.4% (inactive)
CC(C)(C)C1=CC(=C/C=C/c2cc(C(C)(C)C)[o+]c(C(C)(C)C)c2)C=C(C(C)(C)C)O1,99% (active),93% (active),67.3% (inactive),99% (active),96% (active),95.6% (active),99% (active),94% (active),52.5% (inactive),99% (active),94% (active),96% (active),99% (active),94% (active),94.3% (active),99% (active),95% (active),37.5% (inactive)
CO/C(N)=C(\C#N)N=Cc1cccnc1,25% (inactive),26% (inactive),29.6% (inactive),25% (inactive),30% (inactive),80.2% (active),20% (inactive),32% (inactive),36.7% (inactive),26% (inactive),25% (inactive),15.4% (inactive),29% (inactive),47% (inactive),48.2% (inactive),29% (inactive),25% (inactive),-25.4% (inactive)
CCC[CH2][Sn]([F])([CH2]CCC)[O][Sn]([F])([CH2]CCC)[CH2]CCC,51% (inactive),98% (active),97.5% (active),46% (inactive),99% (active),98.9% (active),50% (inactive),98% (active),98.2% (active),34% (inactive),98% (active),98.3% (active),54% (inactive),96% (active),98.5% (active),48% (inactive),97% (active),98.2% (active)
